PubChem BioAssay AID504850 (National Center for Advancing Translational Sciences (NCATS), 2011)
Hit rate of the full screen: of about 2,300 compounds, about 1,200 (52%) were called active. Not shown: some 34% with an inconclusive outcome. So high a share suggests a set chosen from earlier hits. The list shows a part of the results. Unmarked numbers belong to inactive results. Calls come from the whole dose curve; as a rule, active = well fitted inhibition curve with a large enough effect; inconclusive = small, poorly fitted or top-dose-only effect, or effect the other way; inactive = no such curve, though single readings can be large or run the other way.

experiment: Confirmation screen for delayed death inhibitors of the malarial parasite plastid, 48 hour incubation; note: nearly all actives have a fitted effect of over 65% in size; conditions: P. falciparum-infected erythrocytes, luciferase growth; series mostly up to 28.7 µM; activity change, negative = inhibition: at the top concentration
Outline: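 Erythrocytes infected with luciferase-expressing P. falciparum (2% hematocrit, 0.1% parasitemia) incubated with compounds 48 hours at 37 C, 5% CO2, in RPMI/Albumax. Growth inhibition scored as reduced luminescence after detection reagent.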
% is set by controls: 0 for no effect and ±100 for the full control effect; potency is the fitted concentration of half-maximal effect.

Question: For CC[C@H]1OC(=O)[C@H](C)[C@@H](O[C@H]2C[C@@](C)(OC)[C@@H](O)[C@H](C)O2)[C@H](C)[C@@H](O[C@@H]2O[C@H](C)C[C@H](N(C)C)[C@H]2O)[C@](C)(O)C[C@@H](C)CN(C)[C@H](C)[C@@H](O)[C@]1(C)O, which Potency is on record?
Answer: 14.1 µM (active)

Question: With O=c1[nH]c(NCc2ccccc2)nc2c1CCC2 as the compound, how does the “activity change, negative = inhibition” value read?
Answer: -13.4%

Question: For CCOC(=O)C(CC)(CC)C(=O)/C=C/c1ccc(Br)cc1, which Potency is on record?
Answer: 10 µM (active)

Question: Which Potency does the source give for C=CCN=c1scc(-c2ccc(F)cc2)n1/N=C/c1ccccn1 here?
Answer: 6.31 µM (active)

Question: Which Potency does the source give for Cc1nc(-c2ccc(S(=O)(=O)N3CCCN(CCc4ccccc4)CC3)s2)cs1 here?
Answer: 10 µM (active)

Question: Which Potency does the source give for Cc1cc(C(C)(C)C)cc(C)c1CCNC(=O)c1ccc[n+]([O-])c1 here?
Answer: 14.1 µM (active)

Question: Which Potency does the source give for CCCNC(=O)c1ccc(S(=O)(=O)c2ccc(OC)cc2)c([N+](=O)[O-])c1 here?
Answer: 7.94 µM (active)

Question: With CCCCOc1ccc(NC2=NC3(CCCC3)N=C(N)N2)cc1 as the compound, how does the Potency read?
Answer: 1.41 µM (active)

Question: Which Potency does the source give for COc1ccccc1-n1c(=S)[nH]c2c(sc(=S)n2-c2ccc(C)cc2C)c1=O here?
Answer: 3.16 µM (active)

Question: With COc1ccc(/C=N/NC(=O)c2cc(-c3ccccc3OC(C)C)nc3ccccc23)cc1CN1CCOCC1 as the compound, how does the “activity change, negative = inhibition” value read?
Answer: -26.3%

Question: For Cc1c(NC(=O)CSc2nnc3c4ccccc4n(CCc4ccccc4)c3n2)c(=O)n(-c2ccccc2)n1C, which Potency is on record?
Answer: 11.2 µM (active)

Question: For CCN(CC)C(=O)N1c2ccccc2C=Cc2ccccc21, which Potency is on record?
Answer: 15.8 µM (active)

Question: Which “activity change, negative = inhibition” value does the source give for O=C(OCC(=O)N1CCN(c2ccccc2)CC1)c1cc(Cl)ccc1[N+](=O)[O-] here?
Answer: 3.6%

Question: With Cc1ccc(C)c(-c2nnc(OCC(=O)Nc3cc(C)on3)c3ccccc23)c1 as the compound, how does the Potency read?
Answer: 14.1 µM (active)

Question: With COc1ccccc1-c1cc(C(=O)N/N=C/c2sccc2C)c2ccccc2n1 as the compound, how does the Potency read?
Answer: 3.98 µM (active)

Question: Which Potency does the source give for Oc1cccc2ccc(/C=C/c3ccccc3Br)nc12 here?
Answer: 2.82 µM (active)

Question: For CC[C@]1([C@H]2O[C@@H]([C@@H]3O[C@](O)(CO)[C@@H](C)C[C@H]3C)C[C@H]2C)CC[C@@H]([C@]2(C)CC[C@@]3(C[C@@H](O)[C@@H](C)[C@@H]([C@H](C)[C@H](OC)[C@H](C)C(=O)O)O3)O2)O1, which Potency is on record?
Answer: 0.141 µM (active)

Question: With CCOc1ccc(/C=C2\SC(=S)N(C(C(=O)O)c3ccccc3)C2=O)cc1OC (centres undefined) as the compound, how does the “activity change, negative = inhibition” value read?
Answer: 0.811%

Question: For O=S(=O)(Nc1ccc(O)c(Sc2nc3ccccc3s2)c1)c1cccc2ccccc12, which Potency is on record?
Answer: 15.8 µM (active)

Question: With Cc1ccc(-c2cc(C(=O)N/N=C/C=C/c3ccco3)c3ccccc3n2)cc1C as the compound, how does the Potency read?
Answer: 10 µM (active)

Question: With C=C1C(=O)O[C@@H]2[C@H]1CC[C@H](C)[C@]1(O)CCC(=O)[C@@]21C as the compound, how does the Potency read?
Answer: 12.6 µM (active)

Question: Which Potency does the source give for C[C@H]1CN=C2N(CCNC(=O)CCC3CCCCC3)[C@H](Cc3ccc(O)cc3)CN21 here?
Answer: 11.2 µM (active)

Question: With Cc1sc(N/N=C/c2cccnc2)nc1-c1ccccc1 as the compound, how does the Potency read?
Answer: 12.6 µM (active)

Question: Which Potency does the source give for Cc1cccc(OCC(=O)NNc2c3ccccc3nc3ccccc23)c1 here?
Answer: 11.2 µM (active)

Question: Which Potency does the source give for Cc1onc(-c2c(F)cccc2Cl)c1-c1nnc(-c2ccc(C(F)(F)F)cc2)o1 here?
Answer: 5.62 µM (active)

Question: With C=CCNC(=O)c1cnc2n(c1=O)CCS2 as the compound, how does the “activity change, negative = inhibition” value read?
Answer: -0.495%

Question: For CCCCCCCNC(=O)C1(CC2CC(c3ccc(Cl)cc3)=NO2)CCN(C(=O)Cc2ccc(F)cc2)CC1 (centres undefined), which Potency is on record?
Answer: 11.2 µM (active)

Question: For COc1cccc(N2CC(C(=O)Nc3nnc(SCCC4OCCO4)s3)CC2=O)c1 (centres undefined), which Potency is on record?
Answer: 12.6 µM (active)

Question: Which Potency does the source give for N#Cc1c(SCC(=O)Nc2ccc(C(F)(F)F)cc2)sc2c(O)cc(=O)[nH]c12 here?
Answer: 0.316 µM (active)

Question: Which “activity change, negative = inhibition” value does the source give for O=C(Nc1cccc(S(=O)(=O)NCc2ccco2)c1)c1cc(-c2ccc(F)cc2)nc2ccccc12 here?
Answer: -0.526%

Question: With CC[C@@H](C)C(NC(=O)OC(C)(C)C)c1cn([C@@H](CCCCNC(=O)OC(C)(C)C)C(=O)N2CCN(C(=O)OC(C)(C)C)CC2)nn1 (some centres undefined) as the compound, how does the Potency read?
Answer: 2 µM (active)

Question: With O=C(NCc1cccnc1)c1nc(-c2ccccc2)n(-c2ccccc2)n1 as the compound, how does the “activity change, negative = inhibition” value read?
Answer: -19.4%

Question: Which “activity change, negative = inhibition” value does the source give for COc1cccc(COC(=O)C2CC(=O)N(Cc3ccco3)C2)c1OC (centres undefined) here?
Answer: -19.1%

Question: Which Potency does the source give for CC(C)C[C@H](NC(=O)c1[nH]cnc1C(=O)N[C@@H](C)C(=O)OC(C)(C)C)C(=O)OC(C)(C)C here?
Answer: 7.08 µM (active)

Question: For Cc1cc(Sc2nnc(N)s2)c2ccccc2n1, which Potency is on record?
Answer: 10 µM (active)

Question: For COC(=O)C1C(=O)C2=C(CC1C)NC(C)=C(C(=O)OCCOc1ccccc1)C2c1ccc(C)o1 (centres undefined), which Potency is on record?
Answer: 14.1 µM (active)

Question: For N=C(N)c1ccc(OCCCCCOc2ccc(C(=N)N)cc2)cc1, which Potency is on record?
Answer: 1 µM (active)

Question: For O=C(N/N=C/c1ccccn1)c1cc([N+](=O)[O-])cc([N+](=O)[O-])c1, which Potency is on record?
Answer: 10 µM (active)

Question: Which “activity change, negative = inhibition” value does the source give for CC(Oc1ccccc1F)C(=O)Nc1ccc2ccccc2c1 (centres undefined) here?
Answer: 34.4%

Question: Which Potency does the source give for Cc1nnnn1/C(=C\c1ccccc1)C(=O)OCC(=O)N1CC2(C)CC1CC(C)(C)C2 (centres undefined) here?
Answer: 12.6 µM (active)

Question: With Cc1ccc(Cl)cc1N1CCN(Cc2nc3c(c(=O)[nH]c(=O)n3C)n2CCc2ccccc2)CC1 as the compound, how does the Potency read?
Answer: 7.08 µM (active)

Question: Which Potency does the source give for C=CCSC(=C(C#N)C#N)c1cc2c([nH]1)CCCC2 here?
Answer: 7.08 µM (active)

Question: With CC(C)Cc1ccc(C(=O)Nc2ccc(Cc3ccncc3)cc2)o1 as the compound, how does the Potency read?
Answer: 12.6 µM (active)

Question: For Cc1cccc(NC(=O)[C@H](Cc2c[nH]c3ccccc23)NC(=O)[C@@H]2Cc3ccccc3CN2)c1, which Potency is on record?
Answer: 10 µM (active)

Question: With COc1ccc(N(CC(=O)NCCSCc2ccc(C)cc2)S(=O)(=O)c2ccccc2)cc1 as the compound, how does the Potency read?
Answer: 12.6 µM (active)

Question: With COc1ccc(OC)c(NC(=O)c2nc(S(=O)(=O)Cc3ccccc3)ncc2Cl)c1 as the compound, how does the “activity change, negative = inhibition” value read?
Answer: -17.6%

Question: For COc1cc2c(cc1OC)CN(CC(=O)Nc1ccc(S(=O)(=O)N3CCCC3)cc1)CC2, which Potency is on record?
Answer: 15.8 µM (active)

Question: Which Potency does the source give for COc1cccc(NC(=O)CSc2ccc3nnc(CCNC(=O)c4ccccc4)n3n2)c1 here?
Answer: 15.8 µM (active)

Question: With CCOCCCn1c(C)nc2c(c1=O)c1nc3ccccc3nc1n2CCC1=CCCCC1 as the compound, how does the Potency read?
Answer: 7.08 µM (active)

Question: Which Potency does the source give for C[C@H]1[C@@H](OC(=O)CCC(=O)O)OC2OC3(C)CC[C@H]4[C@H](C)CC[C@@H]1[C@@]24OO3 (some centres undefined) here?
Answer: 0.0398 µM (active)

Question: With COc1ccc(NC(=S)N(CCCN2CCCCCC2)Cc2cccs2)cc1 as the compound, how does the Potency read?
Answer: 11.2 µM (active)

Question: With CC(C)(C)c1ccc(C(O)CCCN2CCC(C(O)(c3ccccc3)c3ccccc3)CC2)cc1 (centres undefined) as the compound, how does the Potency read?
Answer: 12.6 µM (active)

Question: For Cc1ccc(NC(=O)CN2C(=O)S/C(=C\c3ccccn3)C2=O)cc1C, which “activity change, negative = inhibition” value is on record?
Answer: -1.34%

Question: With CCN(CC)CCn1c2c(c(SCC(=O)Nc3nc4ccccc4s3)nc1=O)CCCC2 as the compound, how does the Potency read?
Answer: 7.08 µM (active)
